# From PubChem BioAssay AID1259374 (The Scripps Research Institute Molecular Screening Center, 2018)
# The campaign covered roughly 650,000 compounds. About 5,900 (0.91%) were called active. The full list was thinned out, with actives kept by preference. Unmarked numbers belong to inactive results. No stated cut-off is given here; in the data, active means inhibition above about 50%; inactive means the rest.
# Target: Microphthalmia-associated transcription factor (Homo sapiens) (UniProt O75030)
# Sequence (O75030 whole entry, looked up): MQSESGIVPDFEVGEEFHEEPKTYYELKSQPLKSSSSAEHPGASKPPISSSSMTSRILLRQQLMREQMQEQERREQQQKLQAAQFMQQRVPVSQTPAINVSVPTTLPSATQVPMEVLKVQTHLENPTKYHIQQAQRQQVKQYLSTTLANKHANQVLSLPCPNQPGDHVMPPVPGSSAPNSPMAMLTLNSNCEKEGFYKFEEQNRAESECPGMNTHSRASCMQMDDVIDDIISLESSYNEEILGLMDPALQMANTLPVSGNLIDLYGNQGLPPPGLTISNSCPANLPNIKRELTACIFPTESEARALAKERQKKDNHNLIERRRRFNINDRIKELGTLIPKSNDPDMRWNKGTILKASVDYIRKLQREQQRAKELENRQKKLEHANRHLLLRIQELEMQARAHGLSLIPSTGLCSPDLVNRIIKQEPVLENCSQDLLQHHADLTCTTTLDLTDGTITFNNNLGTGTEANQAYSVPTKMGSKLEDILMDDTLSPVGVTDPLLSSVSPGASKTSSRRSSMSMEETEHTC
# Experiment: MITF inhibitors, primary screen, biochemical, AlphaScreen, human (AID 1259374);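 further: 0% = vehicle wells with protein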
# Details: AlphaScreen MITF homodimerization, bead proximity signal; at 2.6 µM; stronger effect = higher value
row,SMILES,inhibition
1,Cn1c(C(=O)O)c(CC(=O)NCc2ccc(F)cc2)c2ccccc21,63.1% (active)
2,COc1cccc(/C=C(\C#N)c2nc3ccccc3[nH]2)c1OCc1ccc(Cl)cc1Cl,52.7% (active)
3,CCOc1ccccc1N1C(=O)c2nccnc2C1=O,1.76%
4,O=C(Nc1ccc2c(c1)OCO2)C(c1ccccc1)N(Cc1ccccc1)Cc1ccccc1 (stereo not drawn),75.7% (active)
5,C=CCNC(=O)c1sc(=S)n(CC)c1N,60.2% (active)
6,Cc1ccc2nc(CN3CCN(C=O)CC3)nc(N3CCSCC3)c2c1,-5.97%
7,CCOC(=O)C1C(=O)C=C(c2ccc(F)cc2)CC1c1cccs1 (stereo not drawn),-5.44%
8,COC(=O)c1ccccc1NC1=C/C(=N/S(=O)(=O)c2ccccc2)c2ccccc2C1=O,23.4%
9,C/C(=N\NC(=O)CCCc1cc2ccccc2[nH]1)c1ccncc1,12.8%
10,O=C(c1cnn2c(C(F)(F)F)cc(-c3ccco3)nc12)N1CCN(C(c2ccccc2)c2ccccc2)CC1,-6.87%
11,COCCn1nnnc1C(c1ccc2ncccc2c1)N1CCOCC1 (stereo not drawn),12%
12,O=C1Nc2cc(C(=O)O)ccc2S/C1=C/c1ccccc1Cl,2.94%
13,O=C(CSc1ccc(-c2ccccn2)nn1)Nc1ccccc1,49.6%
14,COc1ccc2c(c1)CC(C(=O)Nc1ccc(-c3cn[nH]c3)cc1C(=O)NCc1ccccc1)CO2 (stereo not drawn),24.1%
15,Cc1nnc2n1NC(c1ccc(F)cc1)C(C(=O)Nc1ccccc1C(F)(F)F)S2 (stereo not drawn),-7.82%
16,CCn1c(=O)c2ccccc2n2c(SCC(=O)Nc3nccs3)nnc12,0.8%
17,CCCNC(=O)N1CCCC(N2CCN(Cc3ccc4c(c3)OCO4)CC2)C1 (stereo not drawn),12.8%
18,COC(=O)c1sc2ccccc2c1NC(=O)c1ccc2c(c1)OCCO2,4.39%
19,O=S(=O)(Oc1cccc2cccnc12)N1CCOCC1,-0.47%
20,N#Cc1ccc(NC(=O)c2ccccc2C(=O)O)cc1,4.7%
21,Cc1nc2sc3c(c2c(=O)n1/N=C/c1ccccc1[N+](=O)[O-])CCCC3,-7.66%
22,O=c1[nH]nc(SCc2cn3cc(Cl)ccc3n2)c(=O)[nH]1,-5.72%
23,COc1cc(/C=C2/SC(=S)N(C(CCSC)C(=O)O)C2=O)ccc1O (stereo not drawn),15.5%
24,O=C1NC(c2c(F)cccc2Cl)C(C(=O)c2cccs2)C(O)(C(F)(F)F)N1 (stereo not drawn),-3.71%
25,O=C(NCCc1ccc(F)cc1)c1ccc(Br)o1,-9.44%
26,O=C(O)C1CSC(c2cccc(I)c2)N1 (stereo not drawn),10%
27,O=C(CSc1nn2c(=O)c3ccccc3nc2s1)c1ccccc1,8.41%
28,COc1cc(CN(CCN(C)C)Cc2ccccc2)cc(OC)c1,70% (active)
